Screens (PubChem BioAssay)
Only some compounds are listed: those with a hit (about 1.5% of all), similar ones and a draw of the others.
HER2 expr 66K – lowers expression of human Her2 kinase | HER2 level % of control, % at 10 µM | P04626 | hit rate 0.69% among 65,000 | SKBR-3 HER2 protein level, AlphaScreen, 18-24 h; stronger effect = lower value | AID 645;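 active = HER2 level under 5% of the carrier-only control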;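 also: 100% = DMSO carrier and 0% = 500 nM PU-H71 HSP90 inhibitor; lower value means stronger loss of Her2 protein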
SKBR3 24h inh – SK-BR-3 proliferation inhibitors; AID 847; SK-BR-3 viability, CellTiter-Glo ATP luminescence, 24 h; stronger effect = lower value; hit rate 0.47% among 41,000; viability, % at 10 µM;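 active = viability at or below the median of all test compounds minus 3 SD, in both replicates if run twice, cut at about 45% in these data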;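 also: 100% = median untreated cell wells and 0% = median positive control drug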
FXIIa mix inh – inhibitors of human coagulation factor XIIa, pooled mixtures | P00748 | purified FXIIa, fluorogenic substrate | inhibition, % at 5 µM | hit rate 0.2% among 62,000;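 also: 0% = enzyme without compound and 100% = no enzyme blank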
C1s block – human complement C1s inhibition; P09871; purified C1s, fluorogenic AMC substrate, pooled mixtures; mean inhibition % of two 10-compound mixtures (stronger effect = higher value), % at 5 µM (by protocol); hit rate 0.16% among 62,000; AID 538;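 active = inhibition above 20% in each of the two 10-compound mixture wells holding the compound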;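 also: 0% = enzyme wells lacking compound mixture and 100% = no-enzyme blank wells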
FXIa mix inh – factor XIa (human) inhibition, mixture screen; hit rate 0.19% among 62,000; inhibition, % at 5 µM; purified FXIa, fluorogenic substrate, pooled mixtures; P03951;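 also: each value is inhibition by a whole ten-compound pool holding the compound; 0% = enzyme with no mixture and 100% = wells lacking enzyme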
Cathepsin G inh – cathepsin G (human) inhibition. AID 581. inhibition, % at 5 µM (by protocol). purified enzyme, AMC-tetrapeptide fluorescence, pooled mixtures. P08311. hit rate 0.2% among 62,000;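 active = inhibition above 20% in each of the two mixture wells holding the compound; inactive = inhibition of 20% or less in either well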;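 also: 0% = enzyme control without mixture and 100% = blank lacking enzyme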
An asterisk follows results filed as active; nt = not tested or not shown. Rule as the data show it, unless noted: active = inhibition above about 20% (passing the limit was not always enough); inactive = the rest.

SMILES | HER2 expr 66K | SKBR3 24h inh | FXIIa mix inh | C1s block | FXIa mix inh | Cathepsin G inh
C[n+]1ccc(-c2ccncc2)cc1 | 85 | 118 | 7 | -41 | 1 | 4
CC1CN=C(Nc2cccc3ccccc23)S1 (configuration not stated) | 75 | nt | 0 | 35* | 30 | 30
c1ccc2c(CCNCc3ccc4c(c3)OCO4)c[nH]c2c1 | 89 | 92 | -6 | -26 | 6 | 5
C[C@@]1(CO)[C@H](O)CC[C@@]2(C)[C@H]1CC[C@H]1C[C@@H]3C[C@@]12CC[C@]3(O)CO | -15* | 126 | 31 | 12 | 4 | 12
C=CCn1c(O)c(C(C)=NCc2cc(OC)cc(OC)c2)c(=O)[nH]c1=O | 72 | 38* | -1 | -5 | 4 | -1
Cn1ncnc2c(=O)n(C)c(=O)nc1-2 | 1.0* | 5.5* | 1 | -82 | 2 | 7
CC(=O)Nc1ccc(OC(=O)N(C)C)cc1 | 83 | 73 | 2 | -41 | 2 | -6
Cc1cccc(C)c1NC1=NCCCS1 | -9.3* | nt | 3 | 9 | 2 | 14
O=C(COc1ccccc1)N1CCN(C2CCCC2)CC1 | -4.8* | 110 | 0 | -8 | 7 | -1
C=CCn1c(O)c(C(C)=NCc2cccnc2)c(=O)[nH]c1=O | 101 | 92 | 5 | 3 | 3 | 2
N=C(N)c1c(O)n(C2CCCCC2)c(=O)n(C2CCCCC2)c1=O | -6.5* | 2.8* | -2 | 6 | 1 | 1
O=S(=O)(c1ccccc1)N1CN2CCN(C2)C1 | 128 | 89 | 5 | -10 | 1 | -14
CN(C)CCOC(=O)c1cn(Cc2ccccc2)c2ccccc12 | 107 | 81 | 13 | -46 | -1 | 2
Nc1c(C(=O)NCCc2ccccc2)c2nc3ccccc3nc2n1CCN1CCOCC1 | -5.1* | 2.9* | -10 | -56 | -8 | -9
O=c1c(C=NCCN2CCNCC2)c(O)n(C2CCCCC2)c(=O)n1C1CCCCC1 | 25 | 62 | nt | nt | nt | nt
CCC1(CC)C(=O)NC(=Nc2cccc(C(F)(F)F)c2)NC1=O | 83 | 86 | 11 | -44 | -3 | -11
